Screens: PubChem BioAssay, National Center for Advancing Translational Sciences (NCATS)
SMN2 splice up: qHTS Assay for Enhancers of SMN2 Splice Variant Expression | HEK293 SMN2-luciferase splicing reporter, luminescence, 30-36 h | Potency, µM (top dose mostly 46.1 µM), for inactives: top-dose activity change, positive = activation, most hits filed as activators | 210,000 tested, 2.8% active | AID 1458, 2008; further: % of control where 0% means no effect; nearly all actives have a fitted effect of over 55% in size
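HEK293 cells carry an SMN2 […]–luciferase reporter in which exon 7 inclusion puts luciferase in frame. Cells were plated 10-12 h before compound addition, then incubated 30-36 h at 37C. ONE-Glo luminescence was read; sodium butyrate at 4.5 mM final served as control.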
NPC1 prom act: qHTS Assay for NPC1 Promoter Activators; Huh7 NPC1 promoter luciferase reporter, 24 h; Potency, µM (doses to about 9.22 µM), for the others: at the highest dose activation, hits mostly activators; 320,000 tested, 2.4% active; AID 485313, 2010; further: % of control where 0% means no effect; nearly all actives have a fitted effect of over 60% in size
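Quantitative HTS used a cell-based reporter: Huh7 cells stably bearing the NPC1 promoter upstream of luciferase were treated with compounds for 24 h, and promoter activation was read as luminescence.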
Rab9 prom act: qHTS Assay for Rab9 Promoter Activators. Huh7 Rab9 promoter-luciferase reporter, luminescence, 24 h. Potency, µM (doses to about 9.22 µM), for the others: top-dose activation, negative = inhibition, hits mostly activators. 320,000 tested, 2.8% active. AID 485297, 2010; further: % of control where 0% means no effect; nearly all actives have a fitted effect of over 60% in size
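Measured in stably transfected Huh7 cells bearing a Rab9 promoter–luciferase construct: 24 h compound treatment at 37 °C, followed by luminescence detection.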
ELG1 repair inh: qHTS screen for small molecules that inhibit ELG1-dependent DNA repair in human embryonic kidney (HEK293T) cells expressing luciferase-tagged ELG1 | HEK293T ELG1-luciferase reporter, luminescence, 16 h; DNA damage induced by 5-fluorouridine | Potency, µM (titrated, usually from 46.1 µM), for the others: at the top dose activity change, negative = inhibition, most hits filed as inhibitors | 330,000 tested, 2.3% active | AID 504467, 2011; further: on the % scale 0 is the no-effect control and ±100 the full control effect; nearly all actives have a fitted effect of over 55% in size
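Luminescence from the luciferase reporter, measured 30 min after ONE-Glo reagent at room temperature, was the read-out. Beforehand, 2,000 cells per well were exposed for 16 hr at 37 °C to 5-fluorouridine together with compound or vehicle.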
FLuc modulator: qHTS profiling assay for firefly luciferase inhibitor/activator using purifed enzyme and Km concentrations of substrates (counterscreen for miR-21 project) | Luciferin 4-monooxygenase (Photinus pyralis), P08659 | purified FLuc, Km substrates, luminescence inhibition | Potency, µM (titrated, usually from 57.5 µM), inactives show top-dose activity change, negative = inhibition, most hits filed as inhibitors | 360,000 tested, 6.9% active | AID 588342, 2011;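 further: plate controls were vehicle for no effect and reference inhibitor for full effect; nearly all actives have a fitted effect of over 55% in size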
Target sequence (P08659 whole entry, looked up): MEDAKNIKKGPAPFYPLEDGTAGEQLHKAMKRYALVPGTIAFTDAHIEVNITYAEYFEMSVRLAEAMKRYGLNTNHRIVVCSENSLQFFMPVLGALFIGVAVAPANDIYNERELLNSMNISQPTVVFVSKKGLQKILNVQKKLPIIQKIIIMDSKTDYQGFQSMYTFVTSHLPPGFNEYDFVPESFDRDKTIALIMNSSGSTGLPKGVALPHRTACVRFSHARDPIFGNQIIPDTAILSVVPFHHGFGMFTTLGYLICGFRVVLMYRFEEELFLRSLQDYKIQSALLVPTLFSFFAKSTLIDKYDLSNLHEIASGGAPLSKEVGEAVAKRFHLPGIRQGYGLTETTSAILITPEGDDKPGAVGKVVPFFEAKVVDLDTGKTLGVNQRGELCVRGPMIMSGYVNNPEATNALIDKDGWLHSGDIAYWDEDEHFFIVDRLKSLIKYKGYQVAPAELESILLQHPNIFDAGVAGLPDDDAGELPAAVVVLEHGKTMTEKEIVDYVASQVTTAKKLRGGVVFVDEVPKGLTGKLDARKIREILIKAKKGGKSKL
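Purified P. pyralis luciferase (10nM final) with 10uM D-luciferin and 10uM ATP (Km levels) in 50mM Tris acetate pH 7.5, 10mM Mg acetate, 0.01% Tween-20, 0.05% BSA; qHTS 6-point titration, ~60 µM downward; luminescence read.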
ELG1 genotox: qHTS screen for small molecules that induce genotoxicity in human embryonic kidney (HEK293T) cells expressing luciferase-tagged ELG1 | HEK293T ELG1-luciferase reporter, luminescence, 16 h | Potency, µM (top dose mostly 46 µM), inactives show top-dose activity change, positive = activation, actives largely listed as activators | 330,000 tested, 1.3% active; further: % of control where 0% means no effect; nearly all actives have a fitted effect of over 60% in size
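Screening used a luciferase reporter fused to human ELG1 in HEK293T cells. Luminescence was read on a CCD plate imager after 16 hr exposure and 30 min ONE-Glo incubation.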
Active calls of the source: *; ? = inconclusive; · = no result given. Rows were chosen to be rich in hits. Some 9.2% of all compounds tested hit in one or more screens of this group. The call rests on the fitted dose curve; in most records, active means well fitted curve in the direction sought with a large enough effect; inconclusive means small, poorly fitted or top-dose-only effect, or another doubt; inactive means no such curve, though single readings can be large; an effect the other way counts as inactive or inconclusive. Potency means the concentration at half of the fitted maximal effect.

SMILES	SMN2 splice up	NPC1 prom act	Rab9 prom act	ELG1 repair inh	FLuc modulator	ELG1 genotox
O=C(NCc1ccc(F)cc1)c1ccc2c(c1)N(Cc1c(F)cccc1Cl)C(=O)CS2	1%	·	·	·	-3%	·
NC(=O)c1ccccc1N/C=C/C(=O)c1ccccc1	7.1µM*	0.56µM*	0.56µM*	?	0.85µM*	0.92µM*
COc1cc(-c2nc(-c3cccnc3)no2)cc(OC)c1OC	-6%	1%	-4%	23µM*	-7%	-2%
COc1ccccc1NC(=O)c1ccc(Br)o1	27%	1%	-5%	?	-14%	?
O=C(CNC(=O)C1CCCCC1)OC(C(=O)c1ccccc1)c1ccccc1 (stereo unspecified)	·	-3%	-8%	17%	0%	2%
Cc1ccc2oc(-c3ccco3)cc(=O)c2c1	?	?	2.8µM*	?	9.5µM*	21µM*
COc1ccccc1NC(=O)c1ccc(-n2cccn2)nc1	-22%	1%	1%	6%	1%	2%
CCOc1ccc(S(=O)(=O)Nc2cc(S(=O)(=O)N3CCOCC3)ccc2OC)cc1	·	-2%	4%	-4%	-1%	-1%
O=C(O)Cc1ccc(NC(=O)c2ccc3c(c2)C(=O)N(CC2CCCO2)C3=O)cc1 (stereo unspecified)	·	10%	-4%	-2%	-1%	15%
O=C(COC(=O)Cn1cnc2ccccc21)Nc1ccc(OC(F)F)cc1	·	·	·	9%	·	3%
Cc1cccc(NC(=S)NNC(=O)c2csc(C)c2)c1	·	14%	?	?	8.5µM*	14%
O=C(NCCSc1c[nH]c2ccccc12)c1ccccc1Cl	-14%	·	·	·	2%	·
CC(=C\c1ccco1)/C=C1/SC(=S)N(CC(=O)O)C1=O	·	2%	16%	?	17µM*	4%
COC(=O)Cc1ccc(OCc2ccc(Cl)nc2)cc1	·	2.5µM*	?	?	15µM*	?
COCC(=O)N1CCC[C@@]2(CCN(C(=O)Nc3cccc(C#N)c3)C2)C1	-11%	·	·	·	·	·
CC(=O)N=c1c(C#N)cc2c(=O)n3cccc(C)c3nc2n1CCCOC(C)C	·	-3%	-2%	7.3µM*	1%	-4%
CCCNC(=O)c1noc2c1CCc1cc(OC)ccc1-2	11µM*	1.4µM*	2µM*	?	4.3µM*	?
COc1cc(OC)cc(C(=O)Nc2ccccc2S(=O)(=O)N2CCCC2OC(C)=O)c1 (stereo unspecified)	·	-6%	-2%	4%	1%	0%
Cc1ccc(-c2csc(NC(=O)C3CSC4(C)CCC(=O)N34)n2)cc1 (stereo unspecified)	·	-2%	10%	?	-3%	14%
Fc1ccc2[nH]c3c(N4CCN(c5ccccc5)CC4)ncnc3c2c1	-68%	-10%	-25%	7.3µM*	3%	-40%
O=C(N/N=C\C=C\c1ccc2c(c1)OCO2)c1cccnc1	-1%	8%	3%	?	17µM*	4%
c1ccc(CSCc2cn3ccsc3n2)cc1	13µM*	?	2.8µM*	?	27µM*	16µM*
O=C(Nc1cccc(-c2cn3cccnc3n2)c1)c1ccc2c(c1)OCO2	-11%	25%	17%	?	12µM*	0%
Cc1ccc(C)c(NC(=O)CSc2nnc(CNC(=O)c3ccccc3)n2-c2ccccc2)c1	-13%	·	·	·	-1%	·
O=C(NC1CCCC1)c1ccccc1-c1nc2ccccc2[nH]1	11µM*	-1%	1%	-7%	0%	-1%
O=C(NCc1cccs1)C1CCN(C(=O)N2CCOc3ccccc32)CC1	·	·	·	·	-7%	·
